# Source: PubChem (National Center for Advancing Translational Sciences (NCATS))
# Shiga inhibitor – inhibitors of Shiga toxin in Vero cells; Vero cells, Shiga toxin protein synthesis inhibition reporter; inhibition, % at 38.7 µM; AID 2315; actives 9.2% (n = 290,000); in the data active means inhibition mostly above about 28%, no sharp cut-off; inactive means mostly below about 43%; further: 0% is about no effect
# AMA1-RON2 inh – inhibitors of Plasmodium falciparum AMA1-RON2 interaction; Potency, µM (series often up to 58.2 µM), without a hit: at the top dose activity change, negative = inhibition, usual class: inhibitors; actives 0.2% (n = 360,000); AlphaScreen AMA1-biotinylated RON2 peptide binding;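 further: potency means the concentration at half of the fitted maximal effect; 0% = vehicle wells and -100% = peptide control; nearly all actives have a fitted effect of over 45% in size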
#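 AMA1 (3D7) with his tag at 25 nM final met compounds first, then biotinylated RON2 peptide at 25 nM; detection used donor plus acceptor beads, 10 µg/mL apiece, read by AlphaScreen after 30 min at room temperature.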
# Cycloheximide cs – affects cycloheximide protein synthesis inhibition readout, counter-screen | cell reporter, cycloheximide protein synthesis inhibition counterscreen | actives 12% (n = 300,000) | max response, % | AID 2314; in the data active means max response mostly above about 13%, no sharp cut-off; inactive means mostly below about 14%; further: read at 38.3 µM for the half of the compounds with a filed dose; 0% is about no effect
# Pf growth 48h – P. falciparum growth inhibition at 48 hours (one generation); actives 5.9% (n = 310,000); AID 504832; Potency, µM (highest dose often 28.7 µM), for the others: at the top dose activity change, negative = inhibition, usual class: inhibitors; P. falciparum luciferase growth in erythrocytes, 48 h; further: potency means the concentration at half of the fitted maximal effect; on the % scale 0 is the no-effect control and ±100 the full control effect
#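 Luciferase-expressing parasites in RBCs, 2% Hct / 0.1% parasitemia final; RPMI 1640 + 0.5% Albumax; 37 C, 5% CO2, one generation; luminescence read-out, lower signal = inhibition.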
# SARS PLpro yeast – inhibitors of SARS-CoV papain-like protease in yeast. S. cerevisiae expressing SARS-CoV PLpro, growth rescue. Potency, µM (titrated, usually from 32.9 µM), for the others: at the highest dose activity, positive = growth rescue, actives largely listed as activators. actives 0.19% (n = 330,000). AID 485353; calls by dose curve; further: potency means the concentration at half of the fitted maximal effect; 0% is about no effect; nearly all actives have a fitted effect of over 55% in size
# Pf growth 96h – P. falciparum growth inhibition at 96 hours; P. falciparum luciferase reporter growth, 96 h; Potency, µM (top dose mostly 28.7 µM), without a hit: top-dose activity change, negative = inhibition, most hits filed as inhibitors; actives 6.9% (n = 320,000); further: potency means the concentration at half of the fitted maximal effect; on the % scale 0 is the no-effect control and ±100 the full control effect
#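 Parasite growth measured via integrated firefly luciferase reporter in P. falciparum. Infected erythrocytes at 2% hematocrit, 0.05% parasitemia final were treated 96 hours at 37 C under 5% CO2, and luminescence was read.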
# The depositor's hits bear a star; i = inactive; ? = inconclusive; / = no result shown; [ ] = remark or other dose. This is a sample that favours compounds with a hit; in the whole collection about 19% have one here. Unless noted, the call rests on the fitted dose curve; in most records, active means well fitted curve in the direction sought with a large enough effect; inconclusive means small, poorly fitted or top-dose-only effect, or another doubt; inactive means no such curve, though single readings can be large; an effect the other way counts as inactive or inconclusive.
SMILES,Shiga inhibitor,AMA1-RON2 inh,Cycloheximide cs,Pf growth 48h,SARS PLpro yeast,Pf growth 96h
O=c1[nH]c(C2CCN(S(=O)(=O)c3cccc([N+](=O)[O-])c3)CC2)nc2c1nnn2Cc1ccccc1,-11,-16%,-1,8.3µM*,-1%,43%
CCOC(=O)C1(CC2CCCCO2)CCN(Cc2cc(F)ccc2-n2cccn2)CC1 (stereo not drawn),72,-7%,27*,17%,-1%,-25%
O=C(CSc1nnc(C2COc3ccccc3O2)o1)N1CCCC1 (stereo not drawn),52*,-9%,47*,?,-3%,?
CCCc1nn(C)c(C(=O)Nc2ccc(CC)cc2)c1Cl,35*,0%,17,12%,0%,5%
Cc1ccc(C)c(C(=O)Nc2cc(C)nn2-c2nc(C)cc(C)n2)c1,17,-10%,-6,13µM*,-1%,?
CCCOc1ccc(Cc2c(O)nc(SC)[nH]c2=O)cc1,-6,-8%,-3,5%,0%,-28%
Cc1ccccc1CSc1ccc(S(=O)(=O)N2CCCC2)cn1,/,-2%,/,/,-6%,/
O=C(COc1ccc(NC(=O)c2cccs2)cc1)c1ccc(F)cc1,4,-2%,-1,?,-4%,4%
O=C(CCCN1C(=O)NC2(CCCC2)C1=O)NCc1ccccc1,/,-9%[11.6 µM],/,?,-2%,13%
O=CN1CCN(C(=O)c2ccc(-c3nc4ccccc4s3)s2)CC1,123*,6%,43*,i,1%,231%
COc1cc(Nc2c3ccccc3nc3ccccc23)cc(OC)c1OC,-3,-22%,-1,7.4µM*,-1%,?
CC12CN(C(=O)c3ccccc3Br)CC(C)(CN(C(=O)c3ccccc3Br)C1)C2=O,23,-10%,-1,?,0%,-13%
COc1ccc(S(=O)(=O)N2CCC3(CC2)OCCN3S(=O)(=O)c2c(C)cc(C)cc2C)cc1,/,-25%,/,1µM*,/,0.83µM*
Cc1nn(C(C)C(=O)NCc2ccco2)c(C)c1[N+](=O)[O-] (stereo not drawn),-17,-3%,-2,-5%,-2%,-7%
COC(=O)c1ccc(CNC(=O)COC(=O)Cc2ccsc2)cc1,10,2%,11,-6%,-2%,10%
Cn1cc(S(=O)(=O)N2CCC(C(N)=O)CC2)c(=O)n(C)c1=O,15,9%,-2,43%,5%,44%
Cc1cc(C)cc(Nc2ccc(C(=O)O)cc2[N+](=O)[O-])c1,-9,0%,-3,0%,-2%,27%
O=C(C1=C[C@H](c2ccccc2)C[C@H](OCc2ccc(CO)cc2)O1)N1CCN(Cc2ccc3c(c2)OCO3)CC1,-4,-27%,-1,?,-1%,13µM*
Cc1nnc(NC(=O)c2ccc(S(=O)(=O)N3CCCCC3)cc2)s1,/,-3%,/,/,3%,/
CCN(CC)CCCNC1=C(Cl)C(=O)c2ccccc2C1=O,30,-14%,2,?,-1%,?
COC(=O)c1ccccc1NC(=O)Nc1cccc(C)n1,-8,11%,-1,43%,-1%,?
CCOc1ccc(OCC)c(NC(=O)CN(c2ccc(C)cc2)S(=O)(=O)c2c(C)noc2C)c1,12,0%,14,/,-8%,34%
CCCCNC(=O)C1CC(c2cccc(F)c2)=NO1 (stereo not drawn),58*,-11%,33*,55%,-1%,67%
CCOc1ccc(NC(=O)C2C3CC/C=C\CCC32)cc1 (stereo not drawn),35,-3%,17*,77%,2%,?
COc1ccc(-c2nc(=S)[nH][nH]2)cc1OC,16,83%,-2,9%,4%,14%
SMILES,Shiga inhibitor,AMA1-RON2 inh,Cycloheximide cs,Pf growth 48h,SARS PLpro yeast,Pf growth 96h
O=C(Nc1ccc(-c2cn3ccccc3n2)cc1)c1cccs1,54*,-21%,33*,160%,-3%,-17%
Cc1cccc(Oc2ccc(NC(=O)C3=CC=CN4CCS(=O)(=O)N=C34)cc2)c1,/,-7%,/,?,1%,12µM*
COc1cccc(Nc2ccc(C(=O)O)cc2N)c1,74*,-8%,62*,152%,-2%,?
Cc1noc(C(=O)NCC2CCCO2)c1Cl (stereo not drawn),2,-1%,12,11%,-5%,4%
O=C(CSc1ccccc1)Nc1ccc2c(c1)OCO2,65*,-7%,47*,169%,0%,-20%
CCn1c(C)cc(/C=C2/SC(=S)NC2=O)c1C,30,-8%,21,53%,-10%,11%
COc1ccccc1N(CCC#N)C(=O)CSc1nnc2ccccn12,/,14%,/,2%,1%,-15%
Cc1ccc(NC(=O)Cn2c(=O)n(Cc3ccco3)c(=N)c3c4c(sc32)COC(C)(C)C4)cc1,-20,3%,-1,?,-1%,?
CCOC(=O)c1ccccc1NC(=O)CSc1nc2ccccc2n1CC(=O)N1CCCC1,-14,-11%,-2,1%,1%,-17%
CC1(C)CC(=O)C(/C=N/c2ccccn2)=C(O)C1,11,9%,7,-10%,7%,-38%
CCOC(=O)C1CCCN(Cc2ccc(OCC)cc2)C1 (stereo not drawn),-5,-7%,1,/,2%,31%
COC(=O)c1ccc(NC(=O)CSc2nnc(COc3ccc4c(c3)CCCC4)o2)cc1,-17,3%,3,-7%,-5%,1.9µM*
CC(=O)Nc1ccc(NC(=O)C(C)Sc2nc3ccccc3c(=O)n2Cc2ccco2)cc1 (stereo not drawn),/,-3%,/,?,6%,?
COc1ccccc1CNC(=O)C(CC(C)C)NC(=O)C1CCC(C)CC1 (stereo not drawn),1,36%,-2,/,5%,13µM*
Cc1cc(OCCCn2c(CCNC(=O)C3CCCCC3)nc3ccccc32)ccc1Cl,-3,/,-2,/,/,/
C/C(CC(=O)Nc1ccccn1)=N\NC(=O)c1ccc2ccccc2c1,28,53%,15*,24%,3%,1.9µM*
Cc1cc(Nc2nnnn2-c2ccccc2)n(-c2ccccc2)n1,-17,5%,-2,32%,4%,9.3µM*
CC(C)C(=O)Nc1nnc(NC(=S)Nc2ccccc2)s1,68*,55%,34*,6%,2%,12µM*
CC1(c2ccc3ccccc3c2)NC(=O)N(CC(=O)O)C1=O (stereo not drawn),-7,11%,-5,21%,5%,50%
COc1ccc(C(=O)Nc2ccnn2C2CCN(C(=O)c3cnsn3)CC2)cc1,54,-5%,20*,-5%,0%,34%
COc1ccc(NC(=O)CSc2ccc(C)cc2)cc1,81*,-11%,33*,227%,13%,-22%
O=C(NCCCN1CCCC1=O)Nc1ccc([N+](=O)[O-])cc1,43,1%,18*,-23%,1%,?
COC(=O)c1sc(NC(=O)C2c3ccccc3Oc3ccccc32)c(C(=O)OC)c1C,10,-6%,7,1.7µM*,2%,10µM*
